Experimental data from PubChem BioAssay (NCATS).
Several values for one entry are separate records, joined by “and”; a condition that tells them apart may be missing. Equal values may be shown once. Results filed as inconclusive are left out. Activity calls are given as the source filed them. Unless noted, calls come from the whole dose curve.

Tests used:
[1] = molecular target: Peroxisome proliferator-activated receptor delta (Homo sapiens) (UniProt Q03181); assay: qHTS assay for small molecule agonists of peroxisome proliferator-activated receptor delta signaling (AID 588534);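 note: 0% = DMSO basal wells and 100% = positive control agonist at 10 µM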
Method in brief: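 Agonist-mode qHTS; reporter cells, 5 hrs 37 C pre-incubation; compound titration, 18 hrs 37 C; CCF4 dye, 2 hrs RT; fluorescence read. EC50/efficacy via Hill fit.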

[2] = molecular target: Peroxisome proliferator-activated receptor delta (Homo sapiens) (UniProt Q03181); assay: qHTS assay for small molecule antagonists of peroxisome proliferator-activated receptor delta signaling (AID 588535; active = well fitted inhibition curve with a large enough effect in the signal ratio, with a control signal flat, not every such curve was filed as active; the % refers to the signal ratio)
Method in brief: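 Inhibition of PPAR-delta response element-driven beta-lactamase expression is measured in HEK293T cells exposed to a compound titration series for 18 hrs at 37 C. Half-maximal inhibition comes from Hill equation fitting.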

[3] = molecular target: Peroxisome proliferator-activated receptor gamma (Homo sapiens) (UniProt P37231); assay: qHTS assay for small molecule agonists of peroxisome proliferator-activated receptor gamma signaling (AID 588536; active = well fitted curve in the direction sought with a large enough effect in the signal ratio, with a control signal flat, not every such curve was filed as active; the % refers to the signal ratio;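 note: 0% = DMSO basal wells and 100% = rosiglitazone at 2 µM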)
Method in brief: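 Beta-lactamase reporter read-out: CCF4 fluorescence (ex 405, em 460/530 nm) after 2 h at RT. HEK293 GeneBLAzer cells were treated for 16 h at 37 C. Hill fits gave EC50 and efficacy versus 2 uM rosiglitazone (100%) and DMSO (0%).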

[4] = molecular target: Vitamin D3 receptor (Homo sapiens) (UniProt P11473); assay: qHTS assay for small molecule antagonists of vitamin D receptor signaling (AID 588541);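 note: receptor activated by calcitriol during compound treatment; series mostly up to about 77 µM; % is set by controls: 0 for no effect and ±100 for the full control effect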
Method in brief: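 VDR-UAS-bla HEK293T cells (2000/well, 2% charcoal-stripped FBS) were treated with titrated compounds plus 1-alpha,25-dihydroxyvitamin D3 (50 nM or 3 nM final) for 16 h at 37 C. CCF4 beta-lactamase fluorescence was read; Hill fits gave IC50.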

[5] = molecular target: Vitamin D3 receptor (Homo sapiens) (UniProt P11473); assay: qHTS assay for small molecule agonists of vitamin D receptor signaling (AID 588543);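 note: 0% = DMSO basal and 100% = reference agonist control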
Method in brief: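 Agonist-mode beta-lactamase reporter: HEK293T VDR-UAS-bla cells in charcoal-stripped 2% FBS, compound series 16 h 37 C, CCF4 2 h RT. EC50 from Hill fit, scaled against DMSO and 50 nM calcitriol control.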

[6] = molecular target: Retinoic acid receptor RXR-alpha (Homo sapiens) (UniProt P19793); assay: qHTS assay for small molecule agonists of retinoid X receptor alpha signaling (AID 588544);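 note: 0% = DMSO basal wells and 100% = reference agonist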
[7] = molecular target: Thyroid hormone receptor beta (Homo sapiens) (UniProt P10828); assay: qHTS assay for small molecule agonists of thyroid hormone receptor beta signaling (AID 588545);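 note: 0% = DMSO only and 100% = 10 nM T3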
Method in brief: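 Compounds were tested as agonists in TR-UAS-bla-GripTite HEK 293 cells. After 18 hrs at 37 C, CCF4 substrate was added and fluorescence read after 2 hrs at room temperature.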

[8] = qHTS assay for small molecule antagonists of retinoid X receptor alpha signaling (AID 588546; active = well fitted inhibition curve with a large enough effect in the signal ratio, with a control signal flat, not every such curve was filed as active; the % refers to the signal ratio;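 note: cells stimulated with 9-cis-retinoic acid as agonist; % is set by controls: 0 for no effect and ±100 for the full control effect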); conditions: HEK293T RXRa-UAS-bla, beta-lactamase ratio, antagonist mode; measured here: W530 green channel, cytotoxicity proxy
Method in brief: (§1)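 Beta-lactamase reporter inhibition, read as CCF4 fluorescence ratio (ex 405, em 460/530 nm) after 2 h at RT. HEK293T UAS-bla cells, 2500/well, were stimulated with 9-cis-RA at 500 or 100 nM final alongside test compound for 18 h at 37 C.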

[9] = molecular target: Retinoic acid receptor RXR-alpha (Homo sapiens) (UniProt P19793); assay: as above; conditions: HEK293T RXRa-UAS-bla, beta-lactamase ratio, antagonist mode
Method in brief: as §1

[10] = qHTS assay for small molecule activators of the nuclear factor-kappa B (NF-kB) signaling pathway (AID 651749; active = well fitted activation curve with a large enough effect in the signal ratio; the % refers to the signal ratio; note: series mostly up to about 77 µM; % of control where 0% means no effect); conditions: NF-kB-bla ME-180 cells, beta-lactamase FRET ratio, 16 h; activation: stronger effect = higher value
Method in brief: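 Human ME-180 cervical cells with an NF-kB-bla construct; compounds added via 23 nL pin transfer, DMSO as vehicle; incubation 16 hr. Reporter activity measured by FRET disruption.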

[11] = qHTS assay for environmental chemicals that activate the Aryl hydrocarbon Receptor (AhR) signaling pathway (AID 651777; active = well fitted curve in the direction sought with a large enough effect; an effect the other way counts as inactive or inconclusive; note: nearly all actives have a fitted effect of over 15% in size; note: potency is the fitted concentration of half-maximal effect; for activation: % of control where 0% means no effect); conditions: 1A2-DRE human hepatoma cells, luciferase, 24 h; activation: stronger effect = higher value
Method in brief: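 Luminescence read-out: One-Glo added for 30 min at RT after 24 hr compound treatment (37 C, 5% CO2) of human hepatoma cells expressing a DRE/CYP1A2 promoter–luciferase reporter; increased signal indicates AhR activation.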

[12] = molecular target: Peroxisome proliferator-activated receptor alpha (Homo sapiens) (UniProt Q07869); assay: qHTS assay for small molecule agonists of the peroxisome proliferator-activated receptor alpha (PPARalpha) signaling pathway (AID 651778; active = well fitted curve in the direction sought with a large enough effect; an effect the other way counts as inactive or inconclusive; note: % of control where 0% means no effect); conditions: PathHunter PPARalpha complementation, chemiluminescence, 6 h; max response: stronger effect = higher value
Method in brief: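 Cells plated at 2,000/well and held overnight at 37 C, 5% CO2, then compound added by pin tool for 6 hr; after PathHunter detection reagent and 60 min at room temperature, chemiluminescence from enzyme complementation was read.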

[13] = qHTS assay for small molecule agonists of the antioxidant response element (ARE) signaling pathway measured by Nrf2-dependant transcriptional activity (AID 720636; active = well fitted curve in the direction sought with a large enough effect in the repeat runs; an effect the other way counts as inactive or inconclusive;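 note: HepG2 cells with an ARE-driven luciferase reporter; % of control where 0% means no effect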)
Method in brief: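 HepG2 ARE-luc reporter line, 1% dialyzed FBS; 6 hr attachment at 37 C, compound pinned in, 16 hr at 37 C/5% CO2; ONE-Glo, 30 min RT, luminescence read.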

[14] = qHTS assay for small molecule agonists of the antioxidant response element (ARE) signaling pathway measured by Nrf2-dependant transcriptional activity - cell viability counter screen (AID 720653; active = well fitted curve in the direction sought with a large enough effect in the repeat runs; an effect the other way counts as inactive or inconclusive; note: % is set by controls: 0 for no effect and ±100 for the full control effect); conditions: ARE-bla HepG2 viability, CellTiter-Glo ATP luminescence, 16 h; max response: stronger effect = lower value
Method in brief: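 ARE-bla HepG2 cells (2,000/well) rested 5 hrs at 37C/5% CO2, then exposed to compounds in DMSO for 16 hrs. Viability was read in the same wells as intracellular ATP by luminescence, 30 min at room temperature after reagent addition.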

[15] = qHTS assay for cell viability of HEK293 cells (AID 743288; active = well fitted curve in the direction sought with a large enough effect; an effect the other way counts as inactive or inconclusive; note: % is set by controls: 0 for no effect and ±100 for the full control effect; nearly all actives have a fitted effect of over 50% in size); conditions: ATP luminescence (CellTiter-Glo), 18 h; max response: stronger effect = lower value
Method in brief: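 Readout is luciferase-coupled ATP content (CellTiter-Glo luminescence, 30 min room temperature) as a measure of metabolically competent cells. Parental HEK293 cells were plated 5 h or more before compound addition, then treated 18 h at 37 C.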

[16] = qHTS assay for cell viability of the p53RE-bla HCT-116 cell line (AID 743292; active = well fitted curve in the direction sought with a large enough effect; an effect the other way counts as inactive or inconclusive; note: nearly all actives have a fitted effect of over 55% in size; note: potency is the fitted concentration of half-maximal effect)
Method in brief: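 Luminescent ATP quantitation (CellTiter-Glo) served as the viability read-out; reagent was added after 16 h compound exposure at 37 C and read after 30 min at room temperature. Cells: p53RE-bla HCT-116, 4,000 per well.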

[17] = molecular target: Nuclear receptor subfamily 1 group I member 2 (Rattus norvegicus) (UniProt Q9R1A7); assay: qHTS assay for small molecule activators of the rat pregnane X receptor (rPXR) signaling pathway (AID 651751; call rule not given here; note: 0% is about no effect); conditions: rPXR reporter cells, luciferase (One-Glo), 24 h
[18] = molecular target: Estrogen receptor (Homo sapiens) (UniProt P03372); assay: qHTS assay for small molecule agonists of estrogen receptor alpha signaling (AID 588514);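 note: 0% = vehicle only and 100% = reference agonist; nearly all actives have a fitted effect of over 70% in size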
Method in brief: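 Efficacy is expressed against 20 nM 17-beta-estradiol (100%) and DMSO basal (0%); EC50 from Hill equation. Assay: beta-lactamase reporter in ER-alpha-UAS-bla HEK 293 cells, 18 h compound incubation, CCF4 detection.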

[19] = molecular target: Glucocorticoid receptor (Homo sapiens) (UniProt P04150); assay: qHTS assay for small molecule agonists of glucocorticoid receptor signaling (AID 588532; active = well fitted curve in the direction sought with a large enough effect in the signal ratio, with a control signal flat; the % refers to the signal ratio;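 note: 100% = dexamethasone at 0.1 µM and 0% = DMSO only wells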); conditions: HeLa MMTV-bla, beta-lactamase ratio, agonist, 18 h; activation: stronger effect = higher value, percent of dexamethasone control, DMSO zero
Method in brief: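 Titration series, up to 92 uM, applied to GRE-bla HeLa cells for 18 h at 37 C. Detection by CCF4 FRET substrate after 2 h at RT.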

[20] = qHTS assay for small molecule activators of the p53 signaling pathway (AID 651743; active = well fitted activation curve with a large enough effect in the signal ratio, not every such curve was filed as active; the % refers to the signal ratio; note: potency is the fitted concentration of half-maximal effect; for activation: series mostly up to about 92 µM; % of control where 0% means no effect); conditions: HCT-116 p53RE-bla, beta-lactamase FRET ratio, 16 h; activation: stronger effect = higher value
Method in brief: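 Agonist-mode quantitative HTS in HCT-116 cells carrying a p53-response-element beta-lactamase reporter; 16 h compound treatment at 37 C, then FRET substrate loading for 2 h at room temperature and fluorescence read.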

Retinoic acid receptor RXR-alpha (Homo sapiens), sequence (P19793 whole entry, looked up): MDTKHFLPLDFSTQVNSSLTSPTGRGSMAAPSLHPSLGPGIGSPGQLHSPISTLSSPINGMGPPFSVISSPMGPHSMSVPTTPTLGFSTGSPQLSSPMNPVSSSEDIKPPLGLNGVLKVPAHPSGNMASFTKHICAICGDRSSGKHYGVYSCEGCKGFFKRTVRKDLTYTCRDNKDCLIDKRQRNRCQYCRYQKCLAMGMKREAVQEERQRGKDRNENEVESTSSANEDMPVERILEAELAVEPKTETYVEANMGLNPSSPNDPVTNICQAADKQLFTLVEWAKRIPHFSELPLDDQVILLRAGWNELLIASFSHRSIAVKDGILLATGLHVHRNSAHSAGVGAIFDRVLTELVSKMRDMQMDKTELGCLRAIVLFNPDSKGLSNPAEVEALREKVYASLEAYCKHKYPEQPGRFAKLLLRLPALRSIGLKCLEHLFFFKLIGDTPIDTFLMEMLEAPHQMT
Thyroid hormone receptor beta (Homo sapiens), sequence (P10828 whole entry, looked up): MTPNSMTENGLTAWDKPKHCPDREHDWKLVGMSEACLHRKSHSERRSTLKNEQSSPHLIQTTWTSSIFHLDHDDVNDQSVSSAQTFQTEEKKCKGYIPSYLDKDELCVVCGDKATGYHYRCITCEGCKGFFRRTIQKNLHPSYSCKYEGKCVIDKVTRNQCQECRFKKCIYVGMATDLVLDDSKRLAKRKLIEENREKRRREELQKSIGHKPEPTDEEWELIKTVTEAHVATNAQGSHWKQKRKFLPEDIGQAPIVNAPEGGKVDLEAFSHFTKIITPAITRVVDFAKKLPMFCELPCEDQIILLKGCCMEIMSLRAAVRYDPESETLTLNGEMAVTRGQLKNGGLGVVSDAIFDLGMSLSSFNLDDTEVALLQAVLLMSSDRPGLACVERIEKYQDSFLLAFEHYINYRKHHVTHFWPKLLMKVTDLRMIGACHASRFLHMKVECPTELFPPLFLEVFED
Glucocorticoid receptor (Homo sapiens), sequence (P04150 whole entry, looked up): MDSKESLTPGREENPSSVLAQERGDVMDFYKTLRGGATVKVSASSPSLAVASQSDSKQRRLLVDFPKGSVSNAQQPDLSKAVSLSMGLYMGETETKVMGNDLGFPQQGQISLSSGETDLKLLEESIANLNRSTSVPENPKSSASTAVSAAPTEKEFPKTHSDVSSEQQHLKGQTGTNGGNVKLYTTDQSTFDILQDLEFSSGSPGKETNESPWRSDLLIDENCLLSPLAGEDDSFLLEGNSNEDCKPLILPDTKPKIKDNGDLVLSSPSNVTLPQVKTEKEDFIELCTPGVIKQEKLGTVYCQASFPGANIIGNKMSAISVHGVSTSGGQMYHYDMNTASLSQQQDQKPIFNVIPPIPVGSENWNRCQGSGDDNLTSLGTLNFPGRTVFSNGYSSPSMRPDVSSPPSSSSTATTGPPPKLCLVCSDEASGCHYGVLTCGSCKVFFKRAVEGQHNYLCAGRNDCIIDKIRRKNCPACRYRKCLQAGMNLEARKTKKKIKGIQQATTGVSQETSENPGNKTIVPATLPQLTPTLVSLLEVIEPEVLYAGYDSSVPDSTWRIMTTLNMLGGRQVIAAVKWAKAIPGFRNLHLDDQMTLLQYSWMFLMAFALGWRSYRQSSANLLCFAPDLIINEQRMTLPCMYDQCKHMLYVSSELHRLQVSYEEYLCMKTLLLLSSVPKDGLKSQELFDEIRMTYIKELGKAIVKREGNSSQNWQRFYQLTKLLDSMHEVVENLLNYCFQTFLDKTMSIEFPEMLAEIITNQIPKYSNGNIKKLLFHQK
Peroxisome proliferator-activated receptor gamma (Homo sapiens), sequence (P37231 whole entry, looked up): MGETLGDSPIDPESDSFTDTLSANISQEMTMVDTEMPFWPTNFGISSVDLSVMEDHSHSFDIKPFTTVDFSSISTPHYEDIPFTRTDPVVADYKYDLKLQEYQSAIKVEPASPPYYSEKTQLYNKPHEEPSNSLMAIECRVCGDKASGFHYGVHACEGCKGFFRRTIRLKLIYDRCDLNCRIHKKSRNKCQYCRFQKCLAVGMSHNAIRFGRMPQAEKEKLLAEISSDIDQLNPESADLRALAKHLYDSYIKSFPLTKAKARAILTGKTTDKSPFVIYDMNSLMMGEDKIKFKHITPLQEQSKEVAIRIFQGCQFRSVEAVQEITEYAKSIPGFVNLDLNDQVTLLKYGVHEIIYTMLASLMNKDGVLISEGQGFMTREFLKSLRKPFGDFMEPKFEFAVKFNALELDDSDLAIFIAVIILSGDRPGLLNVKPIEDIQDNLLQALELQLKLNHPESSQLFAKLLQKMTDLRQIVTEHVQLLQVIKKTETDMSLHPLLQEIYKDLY
Nuclear receptor subfamily 1 group I member 2 (Rattus norvegicus), sequence (Q9R1A7 whole entry, looked up): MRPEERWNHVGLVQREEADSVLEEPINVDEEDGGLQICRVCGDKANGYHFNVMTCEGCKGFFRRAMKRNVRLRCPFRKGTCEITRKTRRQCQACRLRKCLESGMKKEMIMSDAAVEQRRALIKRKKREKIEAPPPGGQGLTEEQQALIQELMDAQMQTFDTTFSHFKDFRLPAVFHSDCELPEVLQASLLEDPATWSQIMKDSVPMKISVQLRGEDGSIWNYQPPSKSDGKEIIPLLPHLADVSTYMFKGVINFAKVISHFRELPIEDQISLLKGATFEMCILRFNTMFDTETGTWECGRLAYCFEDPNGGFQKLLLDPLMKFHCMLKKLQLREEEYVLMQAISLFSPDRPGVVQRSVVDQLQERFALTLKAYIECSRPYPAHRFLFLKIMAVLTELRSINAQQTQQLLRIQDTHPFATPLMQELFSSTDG
Estrogen receptor (Homo sapiens), sequence (P03372 whole entry, looked up): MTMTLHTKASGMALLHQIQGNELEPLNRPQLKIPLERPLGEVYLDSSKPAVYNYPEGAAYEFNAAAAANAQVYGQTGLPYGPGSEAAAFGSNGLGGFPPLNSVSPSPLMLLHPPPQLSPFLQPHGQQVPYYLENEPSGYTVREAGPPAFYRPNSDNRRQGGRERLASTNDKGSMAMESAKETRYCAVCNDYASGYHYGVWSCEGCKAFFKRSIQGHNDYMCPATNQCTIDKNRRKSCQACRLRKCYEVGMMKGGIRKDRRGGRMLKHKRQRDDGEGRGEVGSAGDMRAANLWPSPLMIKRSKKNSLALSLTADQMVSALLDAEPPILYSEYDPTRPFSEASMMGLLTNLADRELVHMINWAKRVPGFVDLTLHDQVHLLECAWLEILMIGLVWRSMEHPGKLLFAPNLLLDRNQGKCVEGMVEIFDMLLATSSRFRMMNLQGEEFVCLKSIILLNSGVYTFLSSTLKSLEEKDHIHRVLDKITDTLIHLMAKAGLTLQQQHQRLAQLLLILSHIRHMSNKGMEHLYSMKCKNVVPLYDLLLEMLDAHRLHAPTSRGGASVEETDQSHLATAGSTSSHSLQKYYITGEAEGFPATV
Peroxisome proliferator-activated receptor alpha (Homo sapiens), sequence (Q07869 whole entry, looked up): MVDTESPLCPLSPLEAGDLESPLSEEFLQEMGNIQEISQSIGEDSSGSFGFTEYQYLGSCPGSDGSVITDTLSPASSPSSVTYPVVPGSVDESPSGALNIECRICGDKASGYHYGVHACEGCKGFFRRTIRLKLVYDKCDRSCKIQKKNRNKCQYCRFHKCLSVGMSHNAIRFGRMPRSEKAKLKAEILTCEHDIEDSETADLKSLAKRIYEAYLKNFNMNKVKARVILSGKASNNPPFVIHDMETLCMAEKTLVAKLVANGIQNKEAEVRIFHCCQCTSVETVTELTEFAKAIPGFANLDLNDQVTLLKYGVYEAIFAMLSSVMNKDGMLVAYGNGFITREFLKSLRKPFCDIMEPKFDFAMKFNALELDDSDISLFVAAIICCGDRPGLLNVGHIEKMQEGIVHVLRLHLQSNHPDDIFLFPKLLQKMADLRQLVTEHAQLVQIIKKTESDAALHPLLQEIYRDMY
Peroxisome proliferator-activated receptor delta (Homo sapiens), sequence (Q03181 whole entry, looked up): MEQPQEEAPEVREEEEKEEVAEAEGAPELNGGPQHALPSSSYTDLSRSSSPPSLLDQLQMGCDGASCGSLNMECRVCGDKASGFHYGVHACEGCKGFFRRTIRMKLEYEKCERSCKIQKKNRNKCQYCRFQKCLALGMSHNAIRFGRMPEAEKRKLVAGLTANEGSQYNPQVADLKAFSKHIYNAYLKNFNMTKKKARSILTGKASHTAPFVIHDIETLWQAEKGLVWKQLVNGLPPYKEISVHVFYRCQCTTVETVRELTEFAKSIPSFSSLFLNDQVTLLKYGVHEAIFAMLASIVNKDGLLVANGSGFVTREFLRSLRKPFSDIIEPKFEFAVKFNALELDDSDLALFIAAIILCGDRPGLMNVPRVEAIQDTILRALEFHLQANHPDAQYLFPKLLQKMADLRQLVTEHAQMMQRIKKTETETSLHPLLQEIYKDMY
Vitamin D3 receptor (Homo sapiens), sequence (P11473 whole entry, looked up): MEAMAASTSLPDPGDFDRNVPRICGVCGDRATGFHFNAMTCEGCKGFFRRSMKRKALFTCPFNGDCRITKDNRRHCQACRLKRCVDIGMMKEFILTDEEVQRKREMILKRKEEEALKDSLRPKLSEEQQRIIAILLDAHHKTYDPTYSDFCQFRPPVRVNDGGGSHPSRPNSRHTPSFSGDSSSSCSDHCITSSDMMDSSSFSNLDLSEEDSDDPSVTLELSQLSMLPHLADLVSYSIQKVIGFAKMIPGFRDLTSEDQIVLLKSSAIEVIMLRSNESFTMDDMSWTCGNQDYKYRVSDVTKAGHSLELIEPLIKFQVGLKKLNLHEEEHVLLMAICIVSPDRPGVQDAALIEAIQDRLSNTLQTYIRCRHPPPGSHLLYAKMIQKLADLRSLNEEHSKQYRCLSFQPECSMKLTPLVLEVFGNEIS

CCNc1nc(NC(C)C)nc(SC)n1
-15.6%: max response [8]
inactive: outcome [1] | Potency [2] | Potency [3] | Potency [4] | outcome [5] | Potency [6] | Potency [7] | max response [9] -29% | activation [10] -1.51% | activation [11] 0.555% | max response [12] -2.07% | Potency [13] | max response [14] 4.35% | max response [15] -10.8% | Potency [16] | max response [17] -3.53%

CC(C)OC(=O)C(O)(c1ccc(Br)cc1)c1ccc(Br)cc1
inactive: Potency [18] | activation [19] -15% | Potency [4] | outcome [5] | activation [11] 8.09% | Potency [13] | max response [14] -7.97% | max response [15] -24.4%
active: Potency [16] 70.8 µM

CC1(C)[C@H](C=C(Cl)Cl)[C@H]1C(=O)O[C@H](C#N)c1ccc(F)c(Oc2ccccc2)c1
inactive: Potency [18] | activation [19] -0.69% and -0.284% | outcome [1] | Potency [2] | Potency [3] | Potency [4] | Potency [7] | max response [9] -6.52% | activation [20] -1.98% and 0.257% | activation [10] 4.2% | activation [11] 1.36% and 3.44% | max response [12] -0.256% and -0.375% | Potency [13] | max response [14] -5.83% and -7.88% | max response [15] -3.74% and -16.6% | Potency [16]
-5.65%: max response [8]

ClC1=C(Cl)[C@@]2(Cl)[C@H]3C[C@@H](Cl)[C@H](Cl)[C@H]3[C@@]1(Cl)C2(Cl)Cl
active: Potency [16] 50.1 µM
inactive: activation [19] -9.73% | Potency [4] | outcome [5] | max response [14] -24.7%

Cc1cc(Cl)ccc1O[C@H](C)C(=O)O
-16.8%: max response [8]
inactive: Potency [18] | Potency [6] | max response [9] -2.52% | activation [20] -0.679% | activation [10] 0.599% | activation [11] -2.24% | max response [12] -1.51% | Potency [13] | max response [14] 7.37% | max response [15] 0.74% | Potency [16] | max response [17] -1.45%

COc1ccc(/C(=C/C(=O)N2CCOCC2)c2ccc(Cl)cc2)cc1OC
inactive: Potency [3] | Potency [4] | Potency [6] | Potency [7] | max response [9] -50.8% | activation [20] -3.46% | activation [10] -1.84% | activation [11] -0.517% | max response [12] 0.316% | Potency [13] | max response [14] -2.69% | max response [15] -14.1% | Potency [16] | max response [17] 8.84%
24.3%: max response [8]

Cn1c(-c2ccccc2)cc(-c2ccccc2)[n+]1C
inactive: Potency [18] | activation [19] -9.09% | outcome [1] | Potency [3] | outcome [5] | Potency [6] | max response [9] -10.3% | activation [11] -2.45% | max response [12] -0.162% | Potency [13] | max response [14] -21.3% | max response [15] 5.36% | max response [17] -12.3%
17.2%: max response [8]

CCCCOC(=O)[C@@H](C)Oc1ccc(Oc2ccc(C#N)cc2F)cc1
inactive: Potency [18] | activation [19] -11.2% | outcome [1] | Potency [3] | Potency [6] | Potency [7] | max response [9] 12.7% | activation [20] -5.96% | activation [10] 0.919% | activation [11] -2.2% | max response [12] 5.77% | Potency [13] | max response [14] -7.64% | max response [15] 2.82% | max response [17] 1.04%
13.4%: max response [8]

CCCCNC(=O)OCC#CI
inactive: Potency [18] | outcome [1] | Potency [7] | max response [9] -22.6% | activation [20] -1.36% | activation [11] -10.9% | max response [12] -2.4% | Potency [13] | Potency [16]
2.86%: max response [8]

CO/N=C(/C(=O)OC)c1ccccc1COc1ccccc1C
inactive: Potency [18] | activation [19] -0.293% | Potency [6] | activation [10] -0.43% | activation [11] 13.1% | max response [12] 5.1% | Potency [13] | max response [14] -19.8% | max response [15] -26.1% | Potency [16]
active: Potency [20] 25.1 µM

Cc1nn(-c2cc(NS(C)(=O)=O)c(Cl)cc2Cl)c(=O)n1C(F)F
-3.07%: max response [8]
inactive: outcome [1] | Potency [2] | Potency [3] | Potency [4] | outcome [5] | Potency [6] | Potency [7] | max response [9] -28.1% | activation [20] -4.43% | activation [11] -2.63% | max response [12] -0.197% | Potency [13] | max response [14] 1.41% | max response [15] -6.27% | Potency [16] | max response [17] -0.675%

O=C(O)C(F)(F)C(F)(F)C(F)(F)C(F)(F)C(F)(F)C(F)(F)C(F)(F)C(F)(F)C(F)(F)F
inactive: Potency [18] | activation [19] -0.443% | outcome [1] | Potency [2] | Potency [3] | Potency [6] | Potency [7] | max response [9] 20.8% | activation [20] 5.35% | activation [10] 1.39% and -1.65% | activation [11] -2.6% and 0.106% | Potency [13] | max response [14] -6.6% and -12.4% | max response [15] -5.33% and -8.2% | Potency [16] | max response [17] -0.489% and -1.36%
-7.72%: max response [8]

CON(C)C(=O)Nc1ccc(Cl)c(Cl)c1
active: Potency [11] 35.5 µM
-15.9%: max response [8]
inactive: Potency [18] | activation [19] -2.11% | outcome [1] | Potency [3] | Potency [4] | Potency [6] | Potency [7] | max response [9] -0.419% | activation [20] 0.565% | activation [10] -2.01% | max response [12] -1.01% | max response [14] -26.6% | max response [15] -2.77% | Potency [16]
